We go through 17 compounds from PubChem BioAssay (Tox21).

Several values for one entry are separate records, joined by “and”; a condition that tells them apart may be missing. Equal entries are not always repeated. Inconclusive results are not listed. Some compounds were tested as several samples or in several runs, with calls that do not always agree. Activity calls are given as the source filed them. Unless noted, calls come from the whole dose curve; as a rule, active = well fitted curve in the direction sought with a large enough effect in the repeat runs; inconclusive = weak or mixed curves; inactive = no such curve, though single readings can be large; an effect the other way counts as inactive or inconclusive.

Experiment [1] can be described thus: qHTS assay to identify small molecule agonists of the vitamin D receptor (VDR) signaling pathway - cell viability counter screen (AID 743224). Note: nearly all actives have a fitted effect of over 50% in size. Note: potency is the fitted concentration of half-maximal effect. In outline:
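Cytotoxicity counter screen: VDR-bla cells, 16 h compound exposure at 37C, 5% CO2; CellTiter-Glo luminescence, 30 min RT, same wells as bla read.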
A general note: Quantitative high-throughput screening tests each substance at several concentrations.

The nature of experiment [2]: qHTS assay to identify small molecule agonists of the NFkB signaling pathway - cell viability counter screen (AID 1159515; calls by dose curve; note: nearly all actives have a fitted effect of over 55% in size; note: potency is the fitted concentration of half-maximal effect). In outline: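 ME-180 NFkB-bla cells, 2,000/well; overnight attach; compound 5 hr, 37 C/5% CO2; LiveBLAzer substrate 1.5 hr RT; then CellTiter-Glo in same wells, 30 min RT, luminescence read.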
Experiment [3] is described as follows: qHTS assay to identify small molecule agonists of the endoplasmic reticulum stress response signaling pathway (AID 1159516; active = well fitted activation curve with a large enough effect in the signal ratio in the repeat runs, not every such curve was filed as active; the % refers to the signal ratio; note: potency is the fitted concentration of half-maximal effect). The gist of the method: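 HeLa ESRE-bla reporter line; cpd 5 h, 37 C/5% CO2; LiveBLAzer B/G FRET substrate 2 h RT; ex 405, em 460/530 nm.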
Experiment [4] can be described thus: qHTS assay to identify small molecule agonists of the endoplasmic reticulum stress response signaling pathway - cell viability counter screen (AID 1159517; calls by dose curve; note: nearly all actives have a fitted effect of over 50% in size; note: potency is the fitted concentration of half-maximal effect). In outline:
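Steps: seed 1,500 ESRE-bla HeLa cells per well; incubate overnight at 37 C, 5% CO2; add compounds in DMSO for 5 hr; run FRET substrate 2 hr RT; add CellTiter-Glo, wait 30 min, read luminescence.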

Experiment [5] is described as follows: qHTS assay to identify small molecule antagonists of the retinoid-related orphan receptor gamma (ROR-gamma) signaling pathway - cell viability counter screen (AID 1159520). Note: nearly all actives have a fitted effect of over 50% in size. Note: potency is the fitted concentration of half-maximal effect. The gist of the method:
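Tet-on ROR gamma CHO cells were given compounds for 2 hr, then doxycycline hyclate at 1 uM final, and incubated 16 hr at 37 C. Viability was measured as ATP content by CellTiter-Glo luminescence.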

Experiment [6] is described as follows: qHTS assay to identify small molecule agonists of the AP-1 signaling pathway - cell viability counter screen (AID 1159525; calls by dose curve; note: nearly all actives have a fitted effect of over 55% in size; note: potency is the fitted concentration of half-maximal effect). The gist of the method:
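Same-well cytotoxicity counter screen of the Tox21 10K library in ME-180 cells. The readout is ATP-dependent luminescence after 5 h compound treatment. Data are normalised to DMSO and tetra n-octyl ammonium bromide controls.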

Experiment [7] in a line: qHTS assay to identify small molecule agonists of the AP-1 signaling pathway (AID 1159526; calls by dose curve).
Experiment [8] can be described thus: qHTS assay to identify small molecule agonists of the RXR signaling pathway - cell viability counter screen (AID 1159529). Note: nearly all actives have a fitted effect of over 50% in size. Note: potency is the fitted concentration of half-maximal effect. The gist of the method:
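Cell viability is measured by CellTiter-Glo luminescence, 30 min at room temperature, in wells already read for beta-lactamase. Engineered HEK 293T cells (RXR-alpha-UAS-bla) are dosed 16 hr at 37 C. Tetraoctyl ammonium bromide serves as positive control.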

Experiment [9] in a line: qHTS assay to identify small molecule antagonists of the retinoid acid receptor (RAR) signaling pathway - cell viability counter screen (AID 1159551). Note: nearly all actives have a fitted effect of over 35% in size. Note: potency is the fitted concentration of half-maximal effect. In outline: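 C3RL4 RARE-luciferase line; cpds + retinol 1 uM final, 6 h, 37 C/5% CO2; CellTiter-Glo ATP luminescence, 30 min RT.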
A short description of experiment [10]: qHTS assay to identify small molecule antagonists of the retinoic acid receptor (RAR) signaling pathway (AID 1159552; note: nearly all actives have a fitted effect of over 50% in size). The gist of the method: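 Quantitative HTS in C3RL4 RARE-luciferase reporter cells. Compounds were added with 1 uM (final) retinol; luminescence was read after 6 hr.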
Experiment [11] in a line: qHTS assay to identify small molecule agonists of the retinoic acid receptor (RAR) signaling pathway (AID 1159553). Note: potency is the fitted concentration of half-maximal effect. In outline:
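RARE-luc C3RL4 cells; overnight attachment 37 C/5% CO2; compound (DMSO) 6 hr; luciferase reagent, 30 min RT; luminescence read-out.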

The nature of experiment [12]: qHTS assay to identify small molecule antagonists of the vitamin D receptor (VDR) signaling pathway - cell viability counter screen (AID 743225). Note: nearly all actives have a fitted effect of over 50% in size. The gist of the method:
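Cells (VDR-UAS-bla HEK 293T) are plated, rested 4 h at 37C, dosed with compound and 3 nM final 1-alpha,25-dihydroxy vitamin D3, and incubated 16 h. Viability is taken from CellTiter-Glo luminescence in the reporter wells.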

The target in experiment [13] is Retinoic acid receptor RXR-alpha (Homo sapiens) (UniProt P19793). Description: qHTS assay to identify small molecule agonists of the RXR signaling pathway (AID 1159527; calls by dose curve; note: nearly all actives have a fitted effect of over 35% in size; note: potency is the fitted concentration of half-maximal effect). In outline:
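qHTS of the Tox21 10K library in GeneBLAzer RXR-alpha HEK 293T cells carrying a beta-lactamase reporter […]; 16 hr treatment, 9-cis retinoic acid as agonist control, FRET read-out.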

Experiment [14] concerns the target Nuclear receptor ROR-gamma (Homo sapiens) (UniProt P51449). Description: qHTS assay to identify small molecule antagonists of the retinoid-related orphan receptor gamma (ROR-gamma) signaling pathway (AID 1159521). The gist of the method:
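RORγ antagonism is scored from reduced reporter luminescence in Tet-on CHO cells. Induction used 1 uM final doxycycline hyclate for 16 h at 37 C, following a 2 h compound exposure.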

Retinoic acid receptor RXR-alpha (Homo sapiens), sequence (P19793 whole entry, looked up): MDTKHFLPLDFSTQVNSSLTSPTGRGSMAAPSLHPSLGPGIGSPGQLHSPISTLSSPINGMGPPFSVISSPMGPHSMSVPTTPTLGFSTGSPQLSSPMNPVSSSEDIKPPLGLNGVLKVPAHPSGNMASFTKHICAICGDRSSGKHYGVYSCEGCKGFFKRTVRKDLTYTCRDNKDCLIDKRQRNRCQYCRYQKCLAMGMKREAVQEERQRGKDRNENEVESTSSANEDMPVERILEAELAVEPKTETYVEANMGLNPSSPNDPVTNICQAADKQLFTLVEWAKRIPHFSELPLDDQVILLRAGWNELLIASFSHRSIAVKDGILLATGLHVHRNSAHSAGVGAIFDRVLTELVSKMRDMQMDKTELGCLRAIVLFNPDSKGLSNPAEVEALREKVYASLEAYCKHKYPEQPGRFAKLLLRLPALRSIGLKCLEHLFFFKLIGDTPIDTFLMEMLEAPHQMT

Take `CCc1cnc(C2=NC(C)(C(C)C)C(=O)N2)c(C(=O)O)c1` (stereo not drawn): the Potency result in experiment [1], in experiment [2], in [3], in experiment [4], in experiment [5] and in [6] was “inactive” in each case. The Potency result in experiment [7], in experiment [8], in experiment [9], in experiment [10] and in [11] was “inactive” in each case.

For `CCOP(=O)(SC(C)CC)N1CCSC1=O` (stereo not drawn), the Potency entry in experiment [1], in experiment [12], in experiment [2], in experiment [3], in experiment [4] and in experiment [5] was “inactive” throughout. For the same compound, the Potency entry in experiment [6], in experiment [7], in experiment [8], in [9] and in experiment [10] was “inactive” in each case. For the same compound, in [13], the Potency was 11 µM (active).

As to `CCCC[P+](CC)(CCCC)CCCC` (tested in a mixture with another compound), the Potency result in experiment [2], in experiment [3], in experiment [4], in experiment [5], in experiment [7] and in experiment [13] was “inactive” throughout. The Potency result in experiment [9] is “inactive”.

Consider `N#CC(C#N)=C(C#N)C#N`, for which the Potency result in experiment [1], in experiment [2], in experiment [3], in [4], in [5] and in experiment [7] was “inactive” each time. For the same compound, the Potency entry in experiment [13], in experiment [8], in experiment [9], in experiment [10] and in experiment [11] was “inactive” throughout.

In the case of `CCOC(=O)c1cncn1C(C)c1ccccc1` (stereo not drawn), the Potency result in experiment [2], in [3], in [4], in experiment [5], in experiment [6] and in experiment [7] was “inactive” throughout. Moreover, the Potency entry in experiment [13], in experiment [9], in experiment [10] and in experiment [11] was “inactive” each time.

For the compound `COc1cc(CC(C)N)c(OC)cc1Br` (stereo not drawn), the Potency entry in [1], in [2], in experiment [3], in experiment [4], in [5] and in [7] was “inactive” in each case. Moreover, the Potency entry in experiment [9] and in experiment [10] was “inactive” each time.

Consider `NC(=S)c1c(Cl)cccc1Cl`, for which the Potency result in experiment [1], in experiment [2], in experiment [3], in experiment [4], in [5] and in [6] was “inactive” throughout. Besides, the Potency result in [7], in experiment [8], in [9], in [10] and in experiment [11] was “inactive” each time.

For `CCCC(C)(COC(N)=O)COC(=O)NC(C)C` (stereo not drawn), the Potency entry in [12], in experiment [2], in experiment [3], in experiment [5], in experiment [14] and in experiment [6] was “inactive” throughout. Further, the Potency entry in experiment [7], in [13] and in experiment [9] was “inactive” each time.

For `Nc1ccc2c(c1)Cc1ccccc1-2`, the Potency entry in experiment [1], in experiment [2], in experiment [3], in experiment [5], in experiment [14] and in experiment [6] was “inactive” throughout. For the same compound, the Potency result in experiment [7], in experiment [13], in experiment [8], in [9] and in [10] was “inactive” each time. In addition, the Potency in experiment [11] is 10.8 µM (active).

Turning to `CC(C)(C)CC(C)(C)c1ccc(O)cc1`, the Potency in experiment [1] was 15.5 µM (active) and inactive; in [2], 21.9 µM (active); in [4] it was 21.9 µM (active); in [5] it was 27.3 µM (active); in experiment [6], 17.4 µM (active); in experiment [8], 17.4 µM (active) and 23.9 µM (active). Besides, in experiment [9], the Potency is 43.3 µM (active). In addition, in experiment [3], the Potency result was “inactive”.

Take `OC[P+](CO)(CO)CO`: the Potency was 55.6 µM (active) and inactive in [1]; 1.57 µM (active) in experiment [3]. Besides, the Potency entry in experiment [12], in [2], in experiment [4], in experiment [5], in experiment [6] and in experiment [7] was “inactive” throughout. Moreover, the Potency result in experiment [13], in experiment [9], in experiment [10] and in [11] was “inactive” throughout.

Turning to `CC1(C)CC(=O)CC(C)(C)N1[O]`, the Potency result in experiment [1], in experiment [12], in [2], in [3], in experiment [5] and in [14] was “inactive” in each case. Further, the Potency entry in experiment [6], in [7], in experiment [13], in experiment [8], in [9] and in [10] was “inactive” in each case. Moreover, the Potency entry in experiment [11] was “inactive”.

As to `CCCCCBr`, the Potency entry in experiment [1], in experiment [12], in [2], in [3], in experiment [4] and in experiment [5] was “inactive” throughout. Besides, the Potency entry in experiment [6], in experiment [7], in experiment [13], in experiment [9] and in experiment [10] was “inactive” throughout.

With `CCOc1cccc(C2(N3CCN(c4ccccc4)CC3)CCC(C)CC2)c1` (stereo not drawn), the Potency entry in [1], in experiment [2], in [3], in experiment [4], in experiment [5] and in [6] was “inactive” each time. Also, the Potency result in experiment [7], in experiment [13], in experiment [9], in experiment [10] and in [11] was “inactive” each time.

As to `C=C(C)C(=O)OCCCCOC(=O)C(=C)C`, the Potency result in experiment [12], in [2], in experiment [3], in experiment [4], in experiment [5] and in experiment [6] was “inactive” each time. Also, the Potency entry in experiment [7], in experiment [13], in [9] and in experiment [10] was “inactive” each time.

As for `c1ccc2sc(SNC3CCCCC3)nc2c1`, the Potency entry in experiment [1], in experiment [12], in experiment [2], in experiment [3], in [4] and in [5] was “inactive” throughout. The Potency entry in experiment [8], in experiment [9] and in experiment [10] was “inactive” in each case.

`CCC1CCC(=O)O1` (stereo not drawn): the Potency entry in experiment [1], in experiment [12], in experiment [2], in [3], in experiment [5] and in experiment [14] was “inactive” each time. The Potency entry in experiment [6], in experiment [7], in experiment [13], in [8], in experiment [9] and in experiment [10] was “inactive” each time. Moreover, in experiment [11], the Potency result was “inactive”.
